Source: PubChem (National Center for Advancing Translational Sciences (NCATS))
This is a sample that favours compounds with a hit; in the whole collection about 19% have one here.
HT1080 IDH1KD tx – qHTS for induction of synthetic lethality in tumor cells producing 2HG: qHTS for the HT-1080-IDH1KD cell line | AID 686971, 2013 | Potency, µM (titrated, usually from 46.1 µM), without a hit: at the top dose activity, negative = toxicity, usual class: cytotoxic | 360,000 compounds, 2% hits | HT-1080 IDH1 knockdown viability, ATP luminescence, 48 h;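 note: potency is the fitted concentration of half-maximal effect; 0% = DMSO wells and -100% = cell-free medium wells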
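In this qHTS, HT-1080 cells depleted of IDH1 are exposed for 48 h at 37 °C to compound titrations. Toxicity is scored from CellTiter-Glo luminescence, with DMSO as full viability and medium alone as none.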
TDP1 cell noCPT – qHTS for Inhibitors of human tyrosyl-DNA phosphodiesterase 1 (TDP1): qHTS in cells in absence of CPT; 420,000 compounds, 15% hits; AID 686978, 2013; Potency, µM (top dose mostly 46.2 µM), for the others: at the top dose activity change, negative = growth inhibition, usual class: inhibitors; DT40 Tdp1-/- hTDP1 cells, no CPT, ATP luminescence, 48 h; note: potency is the fitted concentration of half-maximal effect; nearly all actives have a fitted effect of over 55% in size
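DT40 Tdp1-/-;hTDP1 cells, no CPT (DMSO vehicle only), 400 cells/well; compounds pin-transferred; ≥48 hr, 37 °C; CellTiter-Glo 30 min RT dark, luminescence read.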
IL-1B inflam inh – qHTS for Inhibitors of Inflammasome Signaling: IL-1-beta AlphaLISA Primary Screen; THP-1 LPS/ATP IL-1B secretion, AlphaLISA, 16 h; stronger effect = lower value; activity change, % at 57.5 µM; 360,000 compounds, 4.7% hits; AID 743279, 2014; in the data active = activity change below about -50%; inconclusive = mostly about -30% to -49%
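Secreted IL-1B measured by AlphaLISA bead assay after 16 h compound exposure of THP-1 cells; compounds (final up to 57.5 uM) added 1 h before LPS (250 ng/mL) and ATP (1.25 mM) stimulation; lower signal means less secretion.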
HT1080-NT tox – qHTS for induction of synthetic lethality in tumor cells producing 2HG: qHTS for the HT-1080-NT fibrosarcoma cell line. AID 686970, 2013. 360,000 compounds, 1.6% hits. HT-1080-NT fibrosarcoma viability, CellTiter-Glo ATP luminescence, 48 h. Potency, µM (doses to about 46.1 µM), for inactives: at the top dose activity, negative = less viability, actives largely listed as cytotoxic;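 note: NT is the 2HG producing partner of a matched IDH1 knockdown line; potency is the fitted concentration of half-maximal effect; 0% = DMSO-treated cells and -100% = media-only wells without cells; nearly all actives have a fitted effect of over 55% in size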
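HT-1080-NT; 750 cells/well; 5% FBS RPMI; 48 h compound, 37 degrees C; CellTiter-Glo luminescence; curve fitting and curve-class assignment.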
DT40 TDP1 CPT – qHTS for Inhibitors of human tyrosyl-DNA phosphodiesterase 1 (TDP1): qHTS in cells in presence of CPT | Potency, µM (titrated, usually from 46.2 µM), without a hit: at the highest dose activity change, negative = growth inhibition, usual class: inhibitors | 420,000 compounds, 12% hits | chicken DT40 Tdp1-/-;hTDP1 cells + 20 nM CPT, ATP luminescence, 48 h; note: potency is the fitted concentration of half-maximal effect; nearly all actives have a fitted effect of over 55% in size
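Cell growth measured by CellTiter-Glo luminescence after a minimum 48 h, 37 C compound exposure with 20 nM CPT in Tdp1-knockout DT40 cells stably expressing hTDP1, seeded 400/well; qHTS titration format.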
The depositor's hits bear a star; u = inconclusive; x = no result given. Unless noted, calls come from the whole dose curve; as a rule, active = well fitted curve in the direction sought with a large enough effect; inconclusive = small, poorly fitted or top-dose-only effect, or another doubt; inactive = no such curve, though single readings can be large; an effect the other way counts as inactive or inconclusive. Unless noted, % is set by controls: 0 for no effect and ±100 for the full control effect.

SMILES	HT1080 IDH1KD tx	TDP1 cell noCPT	IL-1B inflam inh	HT1080-NT tox	DT40 TDP1 CPT
CNS(=O)(=O)c1cn(CC(=O)NCc2ccc(N(C)C)cc2)cc1S(=O)(=O)NC	0%	8%	1	11%	2%
CCCS(=O)(=O)NCCc1sc2nc(-c3ccc(F)cc3)nn2c1C	x	15µM*	x	x	21µM*
COc1cc(F)ccc1-c1csc(C(C)(O)c2ccc(F)c(F)c2)n1 (centres undefined)	u	18µM*	17	-26%	u
Clc1ccc(-c2noc(CN(Cc3ccccn3)CC3CCCO3)n2)cc1 (centres undefined)	-4%	16µM*	5	-10%	u
CC(=O)c1cnn(-c2nc3c(C)cccc3s2)c1C	4%	u	0	0%	-12%
CCC(C)NCCCCOc1ccc(Br)cc1 (centres undefined)	-7%	16µM*	-26	-17%	u
Cc1cccc(OCCCC(=O)NC(C)C)c1	-3%	23µM*	-1	1%	-6%
Cc1cc(NCc2ccccn2)n2ncc(-c3ccc(Cl)cc3)c2n1	u	0.82µM*	-3	u	0.58µM*
O=S(=O)(c1ccc(-c2cnc(C3CC3)o2)cc1)N1CCN(c2ccccc2F)CC1	x	-13%	x	x	u
Cc1ccc(NC(=O)CCCN2C(=O)COc3ccc(C)cc32)c(Cl)c1	x	7.3µM*	x	x	u
CN(C)c1ccc(-c2cncnc2NCc2ccccc2)cc1	x	-26%	x	x	-30%
O=C(Nc1ccncc1)C1CCN(S(=O)(=O)c2ccccc2)CC1	-7%	u	30	-11%	u
CCC(c1nc2ccccc2[nH]1)N(C(=O)C1=NNC(=O)CC1)c1ccccc1 (centres undefined)	0%	7%	12	u	21%
O=C(OCn1ncc(Cl)c(Cl)c1=O)c1ccccc1Cl	5.8µM*	4.6µM*	-97*	7.3µM*	2.3µM*
Cc1cccc(C(=O)NC(=S)Nc2ccc(S(=O)(=O)N(C)c3ccccc3)cc2)c1	-7%	13µM*	24	1%	u
COc1ccc(C(C)NC(=O)CC23CC4CC(CC(C4)C2)C3)cc1 (centres undefined)	-2%	16µM*	-6	0%	u
COc1ccc(OC)c(S(=O)(=O)Nc2ccc(-c3ccc4nnc(C)n4n3)cc2)c1	u	8.2µM*	36	-24%	8.2µM*
CCOc1cc(/C=N/NC(=O)CSc2nncn2C)ccc1OCc1cccc(C)c1	-12%	u	24	0%	u
CC1Cc2ccccc2N1CC(=O)NCc1ccc2c(c1)OCO2 (centres undefined)	-9%	u	0	-5%	-11%
COc1ccc(C(=O)COC(=O)CCNS(=O)(=O)c2ccccc2)c(OC)c1	1%	-3%	18	2%	13%
COc1ccc(CNC(=O)c2ccc(S(=O)(=O)N3CC(C)CC(C)C3)cc2)cc1OC (centres undefined)	-8%	u	0	-4%	u
Cc1ccc2nc(CN3CCN(S(=O)(=O)c4ccccc4)CC3)oc2c1	x	-24%	x	x	-26%
COc1ccc(NC(=O)Nc2nnc(N(CC(C)C)CC(C)C)s2)c(OC)c1	x	18µM*	x	x	u
CCCCN(Cc1ccccc1)S(=O)(=O)c1cc(Br)cc2c1N(C(=O)C1CC1)CC2	x	9.2µM*	x	x	9.2µM*
Cc1sc2ncnc(Sc3ccccc3C(=O)Nc3ccc(Br)cc3)c2c1C	-6%	16µM*	-15	-5%	23µM*
SMILES	HT1080 IDH1KD tx	TDP1 cell noCPT	IL-1B inflam inh	HT1080-NT tox	DT40 TDP1 CPT
C(=C\c1ccccc1)/CN1CCN(C(CCc2ccccc2)c2nnnn2-c2ccc3c(c2)OCCO3)CC1 (centres undefined)	u	21µM*	-30	u	10µM*
COc1ccc(-c2cc(C(=O)Nc3c(C(=O)c4ccc(C)cc4)oc4ccccc34)no2)cc1	x	6%	x	x	-4%
O=S(=O)(NCC1CCCO1)c1ccc(Cl)nc1 (centres undefined)	8%	14%	0	18%	8%
Brc1ccc(-c2nnc3n2-c2ccccc2CC3)cc1	-29%	-24%	8	0%	-30%
COc1ccc(-c2cc(C(=O)N3CCCC3)c3ccccc3n2)cc1	-9%	6%	0	-17%	3%
O=C(NCCCN1CCOCC1)NC12CC3CC(CC(C3)C1)C2	1%	-29%	11	-4%	-15%
CCOC(=O)c1c(NC(=O)Cn2nc([N+](=O)[O-])c(Br)c2C)sc2c1CCC(C)C2 (centres undefined)	3%	u	14	-6%	-22%
CN1CCCN(C(=O)c2cc(-c3cccc4ccccc34)nc3ccccc23)CC1	-13%	21µM*	-63*	0%	16µM*
CCOC(=O)[C@@H]1CSCCS(=O)(=O)N1Cc1ccccc1Br	7%	-24%	39	4%	-29%
CCCCNC(=O)c1onc(CSc2ccc(C)c(C)c2)c1C(=O)O	-13%	-1%	-4	-16%	-13%
O=C(OCC(=O)N(CCc1ccccc1)Cc1ccccc1)c1ccccc1O	-9%	u	5	-2%	18µM*
COc1ccc(-n2c(SCc3ccc([N+](=O)[O-])cc3)nnc2-c2ccc(C)cc2)cc1	-16%	u	-50*	-4%	u
COc1ccc(N2C(=O)C(CC(=O)Nc3ccccc3)N(CCC3=CCCCC3)C2=O)cc1 (centres undefined)	x	18µM*	x	x	21µM*
CCOC(=O)c1c(C)[nH]c(C2=NNC(=Nc3ccc(OCC)cc3)SC2)c1C	-9%	16µM*	-52*	1%	16µM*
Cc1ccc(N2CCN(C(=O)c3c4c(nc5ccccc35)C(=O)N(C3CCCCC3)C4)CC2)c(C)c1	x	10µM*	x	x	9.2µM*
